Assay results reported in PubChem BioAssay AID2599 (Sanford-Burnham Center for Chemical Genomics, 2010).
Out of some 330,000 compounds screened, about 5,800 (1.8%) were called active. The list comes from a sample in which actives are over-represented; it also holds similar structures and randomly drawn compounds. Unmarked numbers belong to inactive results.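 The calls were made as follows: active = inhibition above about 50% at the single tested dose (limit read from the data); inactive = the rest.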

The compounds below were run against Sentrin-specific protease 6 (Homo sapiens) (UniProt Q9GZR1) (assay: SENP6 protease inhibitors, primary screen, biochemical, luminescence, uHTS (AID 2599;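 also: plate controls were DMSO wells with enzyme for no effect and DMSO wells lacking enzyme for full effect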)). Conditions: Recombinant SENP6 catalytic domain, aminoluciferin luminescence; at 10 µM; hits give high values.
Sequence of Sentrin-specific protease 6 (Homo sapiens) (Q9GZR1 628-1112 limits assumed): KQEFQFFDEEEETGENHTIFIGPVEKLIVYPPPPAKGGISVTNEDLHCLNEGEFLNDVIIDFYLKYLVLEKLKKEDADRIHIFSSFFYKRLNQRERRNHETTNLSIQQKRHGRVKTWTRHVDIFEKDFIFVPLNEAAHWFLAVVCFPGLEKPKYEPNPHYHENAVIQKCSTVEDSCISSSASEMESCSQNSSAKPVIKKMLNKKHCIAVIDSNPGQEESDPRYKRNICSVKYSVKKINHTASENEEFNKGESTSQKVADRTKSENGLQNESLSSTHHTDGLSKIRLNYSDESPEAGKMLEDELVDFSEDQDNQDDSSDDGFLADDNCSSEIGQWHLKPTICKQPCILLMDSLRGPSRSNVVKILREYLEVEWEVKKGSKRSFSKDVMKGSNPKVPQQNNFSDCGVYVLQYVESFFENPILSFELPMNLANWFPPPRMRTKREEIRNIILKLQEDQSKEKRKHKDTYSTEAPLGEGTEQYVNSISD

Structure (SMILES)	inhibition
O=C(NC(=S)N1CCc2ccccc21)c1ccco1	7.02%
CCCCc1cc(=O)oc2cc(C)cc(OCc3nn[nH]n3)c12	-1.99%
CCn1c(NC(=O)c2nn(C)cc2Br)nc2ccccc21	-7.2%
CNC(=S)N1N=C(c2ccccc2)CC1c1ccc(Br)cc1 (stereo unspecified)	-4.9%
O=C(Nc1cccc(O)c1)c1ccc(C(=O)c2ccccc2)o1	2.68%
CC(=O)c1sc(NC(=O)c2ccc(C)cc2)nc1C	62% (active)
CCC(CO)Oc1cc(NC(=O)c2cccc(F)c2)c2ncn(C(C)C)c2c1 (stereo unspecified)	-22.5%
COC(CNC(=O)Cn1ncc2ccsc2c1=O)OC	-0.866%
Cc1ccc(S(=O)(=O)N2CCN(c3ccccc3)CC2)cc1C	4.47%
CCOC(=O)Cc1ncccc1C(=O)Nc1ccc(OC)cc1	10.7%
Cc1ccccc1NC(=O)CSc1ccc2nnc(-c3ccccn3)n2n1	-3.48%
O=C(O)/C=C/c1ccc(S(=O)(=O)N2CCCCCC2)cc1	16.2%
CC(C)CN(C(=O)COC(=O)c1ccc2ccccc2c1)c1c(N)n(Cc2ccccc2)c(=O)[nH]c1=O	-9.38%
COc1ccc(OC)c(S(=O)(=O)N2CCCC(C(=O)NCCc3ccccc3)C2)c1 (stereo unspecified)	-9.45%
CC(=O)N(c1ccc2oc(=O)sc2c1)S(=O)(=O)c1ccc(C)cc1	15.9%
O=C(c1cnn2ccccc12)N1CCc2ccccc21	51% (active)
CSc1ccccc1-c1nnc(-c2ccc(Cl)cc2)o1	26.3%
Cc1ccc(/C=N/NC(=O)c2cc3ccccc3cc2O)o1	73.7% (active)
CCN(CC)S(=O)(=O)c1ccc(C)c(NC(=O)COc2ccc(Br)cc2Cl)c1	9.17%
COc1ccc(CN(Cc2ccco2)S(=O)(=O)c2ccc(S(=O)(=O)N3CCCC3)cc2)cc1	3.07%
COc1cc2ccccc2cc1C(=O)N1CCOCC1	5.76%
O=C(O)c1cc(Cl)c(Cl)cc1C(=O)Nc1cccc2ncccc12	57% (active)
COc1ccc(/C=N/NC(=O)c2cc(-c3cccc(C)c3)nc3ccccc23)cc1O	4.88%

Structure (SMILES)	inhibition
COc1cc(/C=N/NC(=O)c2ccc(N3CCCC3=O)cc2)ccc1O	-7.53%
NC(=O)c1ccc(Nc2ccc3nonc3c2[N+](=O)[O-])cc1	6.58%
CCCNC(=S)NC1CC2CCCC(C1)N2CC(C)C (stereo unspecified)	-7.92%
COc1ccccc1NC(=O)CCSc1nnc(-c2ccc(O)cc2)o1	-8.69%
O=C(NNc1cc(Cl)cc(Cl)c1)c1c(F)cccc1Cl	-9.66%
Cc1ccnc(-n2sc3ccccc3c2=O)n1	2.11%
COc1ccc(C(=O)NCC2CCCCC2)cc1S(=O)(=O)N1CCCC1	-0.795%
CCOc1ccc(OCC)c(NC(=O)CCS(=O)(=O)c2ccc(C)cc2)c1	-6.59%
O=C(Nc1cccc2cccnc12)c1cccc(Cl)c1	38.9%
Cc1nn(CC(=O)NC2CCCCC2)c(=O)c2cccn12	9.49%
COc1ccc(C(=O)C2CCCN(C(=O)c3cc(C)on3)C2)cc1F (stereo unspecified)	4.97%
Cc1ccc(S(=O)(=O)N(C)C)cc1NC(=O)C(C)OC(=O)c1ccc2ccccc2n1 (stereo unspecified)	-0.065%
COc1ccc(C(C)=O)cc1COC(=O)Cn1cnc2ccccc2c1=O	-0.874%
Cc1ccc2nc(N3CCN(C(=O)c4ccco4)CC3)sc2c1	-9.94%
COC(=O)C1=C(C)N(C)C(=S)NC1c1cc(OC)ccc1OC (stereo unspecified)	6.54%
O=C(/C=N/O)Nc1ccccc1	-8.91%
O=C1CC(c2ccccc2)=NN1c1ccc([N+](=O)[O-])cc1	75.3% (active)
CCCOc1ccc(N2C(=O)CC(N(CCc3ccc(S(N)(=O)=O)cc3)C(C)=O)C2=O)cc1 (stereo unspecified)	-12.7%
O=C(N/N=C/c1cccnc1)c1ccc(NC(=O)c2ccc(F)cc2)cc1	-21.5%
Cc1nc(NC(=O)c2ccc3c(c2)OCCO3)ccc1Br	70.9% (active)
N#Cc1cccc(CSc2nnc(CCCO)n2-c2ccccc2)c1	-0.983%
O=C(Nc1ncc([N+](=O)[O-])s1)C1COc2ccccc2O1 (stereo unspecified)	97.8% (active)
Oc1cc2c(cc1O)CN(C(=S)NCCc1ccc(Cl)cc1)CCC2	1.23%

Structure (SMILES)	inhibition
CC1(C)CC(=O)C=C(NCc2ccncc2)C1	11.9%
CCn1nc(C)c(CN2CCN(Cc3ccc(OC)c(C)c3C)C(CCO)C2)c1C (stereo unspecified)	-13.1%
CCn1c(CN2C(=O)CSc3ccccc32)n[nH]c1=S	5.59%
COc1ccc(Br)cc1C(=O)NC(=S)Nc1cc(-c2nc3ccccc3[nH]2)ccc1C	6.04%
Cc1ccc2sc(NNC(=O)c3ccc4c(c3)OCCO4)nc2c1C	12.7%
CCC(CO)Oc1cc(NCc2ccccc2)c2ncn(C3CCCC3)c2c1 (stereo unspecified)	1.75%
Cc1cccc(-c2noc(-c3ccc(F)cc3)n2)c1	94.2% (active)
CC(OC(=O)CCc1nc(=O)c2ccccc2n1C)C(=O)NCc1ccc2c(c1)OCO2 (stereo unspecified)	-15.7%
Cc1ccc2cc3cc(C(=O)N4CCCCCC4)oc3nc2c1	57.1% (active)
Cc1cccc(-c2noc(CCC(=O)NC3CCCC3)n2)c1	-13.6%
CC(C)c1cc(C(=O)N/N=C/C(Br)=C/c2ccccc2)n[nH]1	2.83%
N/C(=N\OC(=O)c1ccc([N+](=O)[O-])cc1)c1ccccn1	93.3% (active)
O=c1c2cc(-c3ccccc3)sc2nc2n1N=C(c1cccs1)CS2	73.2% (active)
C=CCOc1ccc(Cl)cc1CNCCCN1CCOCC1	7.54%
COc1ccc(/C=C2\SC(=O)N(CCC(=O)NCCCn3ccnc3)C2=O)cc1	15.6%
CC(=NCc1ccco1)c1c(C(F)(F)F)[nH]n(-c2nc3ccccc3s2)c1=O	97.8% (active)
Cc1cc(C)c(S(=O)(=O)c2ccc(F)cc2C)c(=O)[nH]1	-7.65%
CC1CCC(NC(=O)CNC(=O)c2ccc3ccccc3c2)CC1 (stereo unspecified)	-5.64%
CC(=O)Oc1cccc(C(=O)Nc2ccccc2NC(=O)c2cccc(OC(C)=O)c2)c1	7.29%
COc1cc(C(=O)NCc2ccc3c(c2)cc(C)n3C)cc(OC)c1OC	1.27%
O=C(O)c1ccccc1-c1ccccc1C(=O)Nc1cccc2ccccc12	-15.6%
COc1ccc(-c2noc(CNC(=O)C(C)Oc3ccccc3)n2)cc1 (stereo unspecified)	-14.5%
CCn1nccc1C(=O)Nc1ccc(Cl)c(Cl)c1	76.6% (active)

Structure (SMILES)	inhibition
O=C(Nc1ccccc1)O/N=C1/CCCc2occc21	-12.8%
C/C(=N\Nc1nncc2ccccc12)c1ccc(Cl)c([N+](=O)[O-])c1	1.2%
COC(=O)c1ccc(NCC(=O)N2CCCCCC2)cc1	-9.61%
Cc1ccc(O)c(CNc2nc3ccccc3[nH]2)c1	-16.5%
CCCOc1ccc(C(=O)NCCc2ccccc2)cc1	76.4% (active)
OC(c1nnc(-c2ccccc2)o1)c1cccs1 (stereo unspecified)	-10.9%
Cc1csc(OCC(=O)Nc2ccc(C)c(C)c2)n1	-7.65%
O=c1oc2ccccc2cc1-c1cn(-c2ccccc2)c(=S)[nH]1	94% (active)
Cc1ccc(NC(=O)CS(=O)CC(=O)N(c2ccccc2)C(C)C(=O)NC2CCCC2)cc1 (stereo unspecified)	-5.91%
Cc1cc(NC(=O)COc2ccc([N+](=O)[O-])cc2)no1	-2.83%
Cc1c(C(N)=O)sc2ncn(CCOc3ccccc3)c(=O)c12	-16.1%
Cc1ccc(-c2cc(C(=O)N/N=C/C=C/c3ccccc3)n[nH]2)o1	1.41%
COc1ccc(NC(=O)c2cn(-c3ccccc3)nc2SC)cc1	0.083%
COc1ccc(/C=C/c2noc(-c3ccccc3OC(C)=O)n2)cc1	89.4% (active)
Cc1ccc(NC(=O)C(=O)NCC2CCN(C(=O)c3cccc([N+](=O)[O-])c3)CC2)cc1	0.692%
O=C(N/N=C/c1ccc([N+](=O)[O-])cc1)C(=O)N1CCCC1	-54.5%
Cc1cc(NC(=O)Nc2ccccc2[N+](=O)[O-])no1	54% (active)
O=C(N/N=C/c1ccsc1)c1cc(O)cc(O)c1	3.66%
CCCCCCCCCOC1OC(CO)C(O)C(O)C1NC(C)=O (stereo unspecified)	-4.5%
CC(CO)(CO)NC(=O)c1ccc(=O)[nH]n1	-1.98%
Cc1cc(NC(=O)COc2ccccc2C#N)no1	4.16%
COc1ccc(/C=N/OCC(=O)N(Cc2ccccc2)c2ccccc2C(=O)O)cc1	-17.2%
